# Laboratory results published in PMC5540273 (PLoS ONE, 2017).
# Test system: CDK4
# Details: concentration: 1 μM, replicates: in singlicate; n = 1
# 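Further: KINOMEscan kinase panel screen.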
row,Compound,%Inh
1,COc1cc2nccc(Nc3ccc(NC(=O)c4ccc(C)cc4)c(O)c3)c2cc1OC.Cl [GW440132],35%
2,Nc1ncnc2[nH]c(-c3ccccc3)nc12 [AH5015],7%
3,Cl.NC(=O)c1cccc(Nc2nccc(Nc3ccc(Oc4cccc(Cl)c4)c(Cl)c3)n2)c1 [GW659008],48%
4,COC(=O)c1c(-c2ccccc2)c2cc(OC)ccc2c(=O)n1Cc1ccccc1,0%
5,CN(C)CCN(C)C(=O)c1cc(-c2ccncc2)c(-c2ccc(Cl)c(O)c2)o1.Cl.Cl [SB-710397],0%
6,CS(=O)(=O)c1ccc(-c2c(-c3ncn[nH]3)sc(N3CCOCC3)c2C#N)cc1,1%
7,CC(=O)Nc1nc2cnc(Nc3cc(NC(=O)c4cccc(CCC#N)c4)ccc3C)nc2s1,2%
8,COc1ccc(Nc2nccc(NCCNC(=O)Nc3ccccc3F)n2)cc1 [GSK1379901],0%
9,CN1C(=O)C(Nc2ccc(Cl)c(C(=O)O)c2)=C(c2ccc(Cl)cc2)C1=O [SB-404290],47%
10,Cn1cncc1-c1ccc2ncnc(Nc3ccc(OCc4ccccc4)cc3)c2c1 [GW320571],0%
11,COc1cc2ncn(-c3cc(OCC4CCCO4)c(C(N)=O)s3)c2cc1OC (centres unmarked) [GSK204607],13%
12,COc1ccccc1-c1ccc2c(NC(=O)C3CC3)n[nH]c2n1 [SB-711239],33%
13,Cc1c(Cn2ccn3c(=O)cc(N4CCOCC4)nc23)cccc1C(F)(F)F [GSK2289044],4%
14,Cc1ccc(NC(=O)Nc2cccc(Cl)c2)cc1-c1ccc(C(=O)Nc2ccncc2)cc1 [GSK1398468],0%
15,Cl.Oc1ccc(-c2nc(-c3ccccc3)[nH]c2-c2ccncc2)cc1 [SB-428218],0%
16,C[C@@H]1CCCCN1c1cc(-c2ccc3c(N)n[nH]c3c2)nc(N)n1 [GSK2258759],21%
17,COC(=O)c1c(-c2ccccc2)c2cc(C(=O)O)ccc2c(=O)n1Cc1ccccc1,0%
18,Cc1cccc(-c2nc(Nc3ccc4[nH]ncc4c3)c3ccccc3n2)n1 [GW857175],0%

row,Compound,%Inh
1,Nc1nc(-c2nccs2)c(-c2ccnc3ccccc23)s1 [GW693542],15%
2,Cc1c(O)cccc1Nc1ccnc2ccc(C(F)(F)F)cc12.Cl [GW466413],33%
3,O=C(Nc1ccc2c(c1)OCO2)NC1CCN(c2ccnc(Nc3ccc(F)cc3)n2)C1 (centres unmarked) [GSK1379724],0%
4,Cc1ccccc1-n1cnc2c(N)ncnc21 [SKF-97510],0%
5,Cc1ccc(C(=O)Nc2ccc(Nc3ccnc4cc(-c5ccccn5)ccc34)cc2O)cc1.Cl [GW440146],32%
6,COc1ccc(Nc2nccc(-c3cccc(NC(=O)c4cc5cc(F)ccc5[nH]4)c3)n2)cc1 [GSK1229782],48%
7,COc1cccc(-c2cc(-c3c[nH]nc3-c3ccccn3)ccn2)c1 [GW680338],31%
8,Cc1cccc(-c2nc(-c3ccc(S(C)(=O)=O)cc3)sc2-c2ccnc(NCCc3ccccc3)c2)c1,0%
9,Clc1cc(Cl)cc(Nc2ccnc(Nc3cc(Cl)cc(Cl)c3)n2)c1 [GSK175726],11%
10,O=C(Nc1n[nH]c2nc(-c3nccs3)c(Br)cc12)C1CC1 [SB-742251],44%
11,O=C(Nc1n[nH]c2cc(-c3cccc(F)c3F)ccc12)C1CC1 [SB-733894],0%
12,Cc1nnc(-c2ccc3occ(-c4ccc(S(C)=O)cc4)c3c2)[nH]1 (centres unmarked),0%
13,Cc1cccc(-c2nc(C)cc(Nc3ccncc3)n2)n1 [GSK257997],28%
14,NC(=O)c1nnc2ccccc2c1N,0%
15,O=c1cc(N2CCOCC2)nc2n(Cc3cccc(Cl)c3Cl)ccn12 [GSK2286295],0%
16,CS(=O)(=O)c1ccc(-c2nc3n(c2-c2ccncc2)CCC3)cc1 [SKF-105942],9%
17,COc1ccc(C2=C(Nc3cccc(C(=O)O)c3)C(=O)NC2=O)cc1 [SB-390765],51%
